hgDAF-12 ag – hgDAF-12 agonism, primary luciferase screen; AID 687014; HEK293 GAL4-hgDAF12 UAS-luciferase reporter, agonist luminescence; normalized to butyrate control; activation, % at 6.8 µM; hit rate 1.8% among 370,000;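 active = activation above a cutoff set at the mean of all screened compounds plus 3 SD, cut at about 10% in these data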;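 also: 0% = DMSO wells and 100% = sodium butyrate wells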
DAX1 inh-1 – inhibitors of human orphan nuclear receptor DAX1 (NR0B1); P51843; HEK293 Gal4-DAX1 luciferase reporter, luminescence; inhibition, % at 6.75 µM; hit rate 0.99% among 340,000;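 active = inhibition above the mean over all tested compounds plus 3 SD, cut at about 4.2% in these data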;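 also: 0% = DAX1-transfected cells with DMSO and 100% = empty-vector control cells with DMSO; inhibition shows as a rise in luminescence from relieved DAX1 repression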
Target sequence (P51843 207-470 limits assumed): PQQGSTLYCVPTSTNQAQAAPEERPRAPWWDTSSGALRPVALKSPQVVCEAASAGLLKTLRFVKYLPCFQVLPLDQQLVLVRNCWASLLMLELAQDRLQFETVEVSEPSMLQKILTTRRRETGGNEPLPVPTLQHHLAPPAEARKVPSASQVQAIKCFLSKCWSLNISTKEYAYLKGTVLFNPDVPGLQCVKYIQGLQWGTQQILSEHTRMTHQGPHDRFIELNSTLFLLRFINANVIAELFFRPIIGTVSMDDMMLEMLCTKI
hcDAF12 agonist – H. contortus DAF-12 activation, primary screen; AID 652067; hit rate 1.4% among 370,000; activation, % at 6.8 µM; HEK293 hcDAF-12 lit1-tk-luc reporter, luminescence; 0% DMSO, 100% Δ7-dafachronic acid;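 active = activation above the mean of all tested compounds plus 3 SD, cut at about 5.5% in these data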;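 also: 100% = response to 3 µM Δ7-dafachronic acid high control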
DAX1 inh-2 – blocks DAX1 repression of SF-1 activated StAR promoter. HEK293T StAR-luciferase reporter, SF-1/DAX-1 repression relief. inhibition, % at 6.8 µM. hit rate 1.1% among 370,000;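 active = inhibition above the mean over all tested compounds plus 3 SD, cut at about 3.6% in these data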;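 also: 0% = DAX-1 cells with DMSO and 100% = cells lacking DAX-1 with DMSO; higher inhibition means more luminescence from relief of DAX-1 repression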
ssDAF-12 act – S. stercoralis DAF-12 activation, primary screen; hit rate 1% among 370,000; activation, % at 6.8 µM; AID 652126; HEK293 ssDAF-12/GRIP1 lit1-tk-luc reporter, luminescence; % of 3 µM dafachronic acid response;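 active = activation above the mean over all tested compounds plus 3 SD, cut at about 0.9% in these data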;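 also: 0% = DMSO-only wells and 100% = 3 µM delta7-dafachronic acid wells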
* marks the source's active call; other numbers are inactive results. Most compounds without a hit are left out; they make up all but 4.1% or so of the library.

Results for COc1ccccc1S(=O)(=O)N(C)C[C@H]1Oc2cc(Br)ccc2S(=O)(=O)N([C@H](C)CO)C[C@H]1C ?
hgDAF-12 ag: -1.1; hcDAF12 agonist: -2.9; DAX1 inh-2: -1.2; ssDAF-12 act: -1.2

Results for C=CC[C@]12C[C@@]3(O[C@H](c4ccccn4)N=C3C[C@H](c3ccc(OC)cc3)[C@H]1C)N(C1CCN(Cc3ccccc3)CC1)C2=O ?
hgDAF-12 ag: -0.7; hcDAF12 agonist: -0.1; DAX1 inh-2: 0.6; ssDAF-12 act: -1.1

Results for CC(C)CC(=O)Nc1ccc2oc(-c3cccnc3)nc2c1 ?
hgDAF-12 ag: 6.4; DAX1 inh-1: 1.6; hcDAF12 agonist: 0.5; DAX1 inh-2: 1.7; ssDAF-12 act: -0.9

Results for O=Cc1c(C(=O)O)n(CC(=O)O)c2ccccc12 ?
hgDAF-12 ag: 0.9; DAX1 inh-1: 0.5; hcDAF12 agonist: 5.8*; DAX1 inh-2: -0.1; ssDAF-12 act: -0.4

Results for O=C(NNS(=O)(=O)c1ccc(Cl)cc1Cl)c1cc2ncc(C(F)(F)F)cc2s1 ?
hgDAF-12 ag: 3.9; DAX1 inh-1: -1.4; hcDAF12 agonist: 6.0*; DAX1 inh-2: -0.1; ssDAF-12 act: 0.7

How did NS(=O)(=O)c1ccc(OCCCN2CCC(C(O)(c3ccccc3)c3ccccc3)CC2)cc1 do in these assays?
hgDAF-12 ag: -1.7; hcDAF12 agonist: -2.5; DAX1 inh-2: 0.4; ssDAF-12 act: -1.6

What do the screens show for `CCn1c(SCc2nc3ccccc3s2)nnc1-c1cccs1`?
hgDAF-12 ag: 9.1; DAX1 inh-1: 1.2; hcDAF12 agonist: 4.5; DAX1 inh-2: 0.5; ssDAF-12 act: 0.0

Results for CC(=O)c1ccc(NC(=S)NCc2cccnc2)cc1 ?
hgDAF-12 ag: -1.9; DAX1 inh-1: 6.1*; hcDAF12 agonist: -1.3; DAX1 inh-2: -1.6; ssDAF-12 act: -1.8

What do the screens show for `Cc1cc(C(F)(F)F)c(C#N)c(SCC(=O)Nc2nc3ccccc3s2)n1`?
hgDAF-12 ag: -12.2; DAX1 inh-1: 2.4; hcDAF12 agonist: -0.8; DAX1 inh-2: -1.1; ssDAF-12 act: -2.0

How did C/C(=N\OC(=O)c1ccc(Br)cc1)c1ccccn1 do in these assays?
hgDAF-12 ag: 0.4; DAX1 inh-1: 0.9; hcDAF12 agonist: 1.5; DAX1 inh-2: 0.5; ssDAF-12 act: 0.9*

What do the screens show for `COC(=O)[C@]12C[C@H](CC(=O)NCCCN3CCCC3=O)C(=O)N(Cc3ccccc3)C1=C[C@H](COCc1ccccc1)O[C@@H]2C`?
hgDAF-12 ag: 2.0; hcDAF12 agonist: -2.5; DAX1 inh-2: -0.7; ssDAF-12 act: -1.1

What do the screens show for `Oc1ccc(N=Nc2ccccc2)o1`?
hgDAF-12 ag: 0.2; DAX1 inh-1: -2.2; hcDAF12 agonist: 0.4; DAX1 inh-2: 0.0; ssDAF-12 act: 4.4*

How did CCC(=O)Nc1ccc2c(c1)Cc1cc([N+](=O)[O-])ccc1-2 do in these assays?
hgDAF-12 ag: 11.0*; DAX1 inh-1: 1.3; hcDAF12 agonist: 0.1; DAX1 inh-2: 0.5; ssDAF-12 act: -1.0

What do the screens show for `CCC(=O)Nc1nc2ccc3nc(C)sc3c2s1`?
hgDAF-12 ag: 10.7*; DAX1 inh-1: 0.9; hcDAF12 agonist: 1.7; DAX1 inh-2: 2.7; ssDAF-12 act: 0.3

How did CCN1C(=O)CCN(C2CCCC2)c2nc(Nc3ccc(C(=O)NC4CCN(C)CC4)cc3OC)ncc21 do in these assays?
hgDAF-12 ag: -3.8; DAX1 inh-1: 8.2*; hcDAF12 agonist: 4.0; DAX1 inh-2: 1.3; ssDAF-12 act: 0.6

What do the screens show for `N#C/C(=C\c1ccccc1O)C(=O)Nc1cccnc1`?
hgDAF-12 ag: 4.2; DAX1 inh-1: 1.8; hcDAF12 agonist: 0.5; DAX1 inh-2: 0.9; ssDAF-12 act: -0.6

What do the screens show for `CC(=O)Nc1ccc(N=Cc2c(O)c(C(=O)Nc3ccccc3)cc3ccccc23)cc1`?
hgDAF-12 ag: 1.2; hcDAF12 agonist: 4.0; DAX1 inh-2: 0.9; ssDAF-12 act: 2.1*

What do the screens show for `COCCN1Cc2cccc(C(=O)Nc3ccc(S(=O)(=O)N4CCCCCC4)cc3)c2C1=O`?
hgDAF-12 ag: 0.4; DAX1 inh-1: -0.3; hcDAF12 agonist: -2.1; DAX1 inh-2: 0.2; ssDAF-12 act: 1.5*

What do the screens show for `CCCc1nn(C)c(C(N)=O)c1[N+](=O)[O-]`?
hgDAF-12 ag: 1.5; DAX1 inh-1: 0.9; hcDAF12 agonist: 5.2; DAX1 inh-2: 0.9; ssDAF-12 act: 1.0*

How did Cn1c(SCC(=O)c2ccccc2)ncc(C(=O)Nc2ccccc2)c1=O do in these assays?
hgDAF-12 ag: 4.1; DAX1 inh-1: 0.2; hcDAF12 agonist: 1.7; DAX1 inh-2: 1.6; ssDAF-12 act: 0.6

Results for Clc1ccc(-c2cnc(Oc3ccccc3)nc2)cc1 ?
hgDAF-12 ag: 10.8*; DAX1 inh-1: 2.5; hcDAF12 agonist: 1.7; DAX1 inh-2: 3.1; ssDAF-12 act: 0.5

How did O=C(CNS(=O)(=O)c1cccc(Cl)c1)Nc1ccc(-c2nc3ccccc3s2)cc1 do in these assays?
hgDAF-12 ag: 11.1*; DAX1 inh-1: 1.7; hcDAF12 agonist: 2.8; DAX1 inh-2: 2.5; ssDAF-12 act: 0.0

Results for Nc1ccc2oc3ccccc3c2c1 ?
hgDAF-12 ag: 9.7; DAX1 inh-1: 0.9; hcDAF12 agonist: 6.1*; DAX1 inh-2: 0.6; ssDAF-12 act: -0.2

How did CC(CCCN1CCCC1)Nc1ccnc2cc(Cl)ccc12 (centres undefined) do in these assays?
hgDAF-12 ag: 1.1; DAX1 inh-1: 7.0*; hcDAF12 agonist: 0.5; DAX1 inh-2: 0.2; ssDAF-12 act: -0.1

What do the screens show for `Cc1ccc(C(=O)Nc2cccc(C(=O)N/N=C/c3ccc(O)cc3)c2)cc1`?
hgDAF-12 ag: 6.6; DAX1 inh-1: -0.6; hcDAF12 agonist: 5.9*; DAX1 inh-2: 0.6; ssDAF-12 act: 0.1

How did O=C(Nc1c(-c2ccccc2)nc2ncccn12)c1ccccc1 do in these assays?
hgDAF-12 ag: -1.6; hcDAF12 agonist: 3.5; DAX1 inh-2: -0.7; ssDAF-12 act: -1.1

How did COc1ccc(S(=O)(=O)NCC2CCCN(Cc3cccnc3)C2)cc1 (centres undefined) do in these assays?
hgDAF-12 ag: -2.7; DAX1 inh-1: 4.3*; hcDAF12 agonist: -1.1; DAX1 inh-2: -0.4; ssDAF-12 act: -1.8

What do the screens show for `Cc1sc2nc(SCC(=O)Nc3cccc(C(=O)O)c3)[nH]c(=O)c2c1C`?
hgDAF-12 ag: 0.8; DAX1 inh-1: -0.3; hcDAF12 agonist: -0.8; DAX1 inh-2: -1.4; ssDAF-12 act: -0.2

How did CNC(=O)CN(c1ccc(F)cc1)S(=O)(=O)c1cc(C)ccc1OC do in these assays?
hgDAF-12 ag: -0.3; DAX1 inh-1: 4.3*; hcDAF12 agonist: 1.5; DAX1 inh-2: -0.6; ssDAF-12 act: -1.1

Results for O=C(O)CNc1nc(-c2ccccc2)nc2c1oc1ccccc12 ?
hgDAF-12 ag: 4.0; DAX1 inh-1: 2.0; hcDAF12 agonist: 3.6; DAX1 inh-2: -0.7; ssDAF-12 act: -0.2

How did CSC(=NC#N)N1CCN(C(c2ccccc2)c2ccccc2)CC1 do in these assays?
hgDAF-12 ag: 0.7; DAX1 inh-1: 0.0; hcDAF12 agonist: 0.9; DAX1 inh-2: -1.1; ssDAF-12 act: -1.2

Screening results (PubChem)
